# BJeLR viability: kills HRASV12-expressing BJeLR cells. inhibition, % (no concentration beside the values). 0.17% of 300,000 active. AID 1554. BJeLR (HRASV12) viability, CellTiter-Glo ATP luminescence, 48 h; in the data active = inhibition above about 50%; inconclusive = no clear call, values can overlap the other calls
# BoNT F protease: blocks Botulinum neurotoxin F light chain protease; AID 588497; 0.22% of 360,000 active; Multiplex microsphere protease cleavage assay, flow cytometry; inhibition, % at 10 µM; in the data active = inhibition above about 35%, passing the limit was not always enough; inconclusive = no clear call, values can overlap the other calls
# Anthrax LF inh2: inhibitors of Bacillus anthracis lethal factor protease; multiplex microsphere protease cleavage assay, LF; AID 588501; 0.12% of 360,000 active; inhibition, % at 10 µM
# BoNT A protease: blocks Botulinum neurotoxin A light chain protease; multiplex microsphere protease substrate cleavage, flow cytometry; inhibition, % at 10 µM; 0.17% of 360,000 active
# Autofluor counter: flagged as autofluorescent in microsphere protease counterscreen. fluorescence intensity (test concentration not listed). compound autofluorescence counterscreen, microsphere flow cytometry; active compounds read high. 3.1% of 360,000 active. AID 624483; in the data active = fluorescence intensity above about 16000; inconclusive = no clear call, values can overlap the other calls
# Hits are given with their value; – = inactive; ? = inconclusive; · = no result shown. Sampled rows, rich in hits. Any-hit rate of the full collection: about 3.5%. Cut-off read from the data, not from the text of the source, unless noted: active = inhibition above about 30%; inconclusive = no clear call, values can overlap the other calls; inactive = below that.
SMILES,BJeLR viability,BoNT F protease,Anthrax LF inh2,BoNT A protease,Autofluor counter
CC(C)NC(=O)c1ccc2c(c1)N(CC(=O)N1CCOCC1)C(=O)C(C)(C)O2,–,–,–,–,22372
COCCN(C(=O)COC(=O)c1cc(C)n(-c2ccccc2)c1C)c1c(N)n(Cc2ccccc2)c(=O)[nH]c1=O,–,–,?,60,–
CCCNC(=O)Cn1c(=O)/c(=C/c2ccc(-c3ccc([N+](=O)[O-])cc3)o2)s/c1=C\C(=O)C(C)(C)C,·,–,33,32,–
CN(C)/C=C/C(=O)c1ccc2noc(-c3cccc(F)c3)c2c1,–,–,–,–,–
CCOC(=O)c1nnn(-c2nc(N(C)C)nc(N(C)C)n2)c1C,–,–,–,–,–
Fc1ccc(Cc2nnc(-c3cccs3)o2)cc1,–,–,–,–,–
O=C(NC1CC1)c1[nH]c(C(F)(F)F)nc1-c1ccccc1,·,–,–,–,–
COc1cc(/C=C\C(=O)NCc2ccc3c(c2)cc(C)n3C)cc(OC)c1OC,–,–,–,68,–
CC1(C)CC(=O)C(C=NCCN2CCN(C(=O)CC3CCCC3)CC2)=C(O)C1,–,–,–,–,–
COc1ccnc(CS(=O)c2nc3cc(OC(F)F)ccc3[nH]2)c1OC (configuration not stated),–,·,·,·,·
Cc1cc(C(=O)NC(C)C2CCCO2)cs1 (configuration not stated),–,–,–,?,16328
Cc1noc(C)c1C(=O)N1CCCc2ccccc21,–,–,–,–,–
CCOC(=O)[C@]12CCC=C1N(Cc1cccc3ccccc13)C(=O)[C@H](CC(=O)NCC1CCCCC1)C2,·,–,–,–,–
O=C(NCc1c(Cl)cccc1Cl)c1[nH]c(C(F)(F)F)nc1-c1ccccc1,·,–,–,–,–
CC1=CC(C)(C)N(C(=O)c2ccccc2)c2ccccc21,–,–,–,–,23091
COc1cccc(-c2nc(CS(=O)(=O)CC(=O)NCCc3cc(OC)ccc3OC)c(C)o2)c1,–,–,–,–,–
Cc1nn(Cc2c(F)c(F)c(F)c(F)c2F)c(C)c1NC(=O)c1nn(C)cc1Br,–,–,–,–,–
O=C(NCc1ccccc1)C1CC2CCCC(C1)C2=O (configuration not stated),–,–,–,?,17138
COc1ccc(N2C(=O)/C(=C/c3ccc(C)o3)C(=O)NC2=S)cc1,51,–,–,–,–
CCOC(=O)N1CCN(C(=O)c2ccc(S(=O)(=O)Nc3ccc(C)cc3)cc2)CC1,·,–,–,–,–
O=CC(=Cc1ccccc1)c1ccccc1,·,–,–,–,–
O=C(NCCO)c1cccc(-c2cnc3cccnn23)c1,·,–,–,–,–
C/C(=N\Nc1nc2ccccc2[nH]1)c1ccccn1,74,–,–,–,–
COc1ccc(C2/C(=C(\O)c3cccc(OC)c3)C(=O)C(=O)N2c2ccccn2)cc1 (configuration not stated),–,–,–,?,23419
Cc1ccc(C(c2nc3ccccc3[nH]2)n2c(-c3ccccc3)nc3ccccc32)cc1 (configuration not stated),·,–,–,–,–
SMILES,BJeLR viability,BoNT F protease,Anthrax LF inh2,BoNT A protease,Autofluor counter
O=C(N(c1ccccc1)c1ccccc1)n1ccnc1,–,–,–,–,21662
CCOc1ccc(NS(=O)(=O)c2ccc(NS(=O)(=O)c3ccccc3)cc2)cc1,–,–,–,–,–
Cc1ccc(Cn2c(=N)c(C#N)cc3c(=O)n4cccc(C)c4nc32)cc1,–,·,·,·,·
CC(C)(C)c1nc(N2CCN(C(=O)c3ccco3)CC2)c2nnn(Cc3ccccc3)c2n1,–,–,–,–,–
Cc1cccc(C)c1N1CCN(C(c2cc3ccccc3o2)c2nnnn2C(C)(C)C)CC1 (configuration not stated),·,–,–,–,–
Cn1nc(NC(=O)C(F)(F)F)c2nccnc21,·,–,–,–,–
Cc1cc(F)ccc1C(O)c1ncc(-c2cccc3ccccc23)[nH]1 (configuration not stated),·,–,–,–,–
Cc1cnc(CNC(=O)C2CCC(=O)N(CCc3cccc(F)c3)C2)[nH]1 (configuration not stated),–,–,–,–,–
CN(C)c1ccc(-c2nn3c(-c4ccccc4Cl)nnc3s2)cc1,–,?,?,?,?
O=C1N/C(=C/c2ccc(N3CCOCC3)cc2)C(=O)N1Cc1ccc(F)cc1,–,–,–,–,18011
Cc1ccc(NC(=S)N/N=C/c2c(Cl)cccc2Cl)c(C)c1,53,–,–,–,–
O=C(CCSc1nnc2scc(-c3ccccc3)n12)NCc1ccc2c(c1)OCO2,–,–,–,–,16498
CCCCCCC1CC(=CN(C)C)C(=O)O1 (configuration not stated),·,–,–,–,–
CC(=O)N1CCc2cc(S(=O)(=O)NC(C)c3ccccc3)ccc21 (configuration not stated),–,–,–,–,–
CN(CC(=O)O/N=C(\N)c1ccccn1)S(=O)(=O)c1ccccc1,–,–,–,–,19036
COC(=O)COc1ccc(S(=O)(=O)Nc2ccccc2SC)cc1,–,–,–,?,23132
CN(C)C(=O)CSc1nnc(C23CC4CC(CC(C4)C2)C3)o1,–,–,–,?,22684
c1ccc(-c2nnc(CSc3nnc(-c4cccs4)o3)o2)cc1,–,–,–,–,22467
O=C1C2CC=CCC2C(=O)N1CC(=O)N(Cc1ccccc1)C1CCS(=O)(=O)C1 (configuration not stated),–,–,–,–,22395
CCOC(=O)N1CCC(NC(=O)c2cc(S(=O)(=O)N3CCC4(CC3)OCCO4)ccc2F)CC1,–,–,–,–,–
Nc1ccc2c(c1)oc1ccccc12,–,–,–,–,22331
CCOC(=O)[C@]12CCC=C1N(Cc1ccc(Cl)cc1Cl)C(=O)[C@H](CC(=O)N1CCC(c3ccccc3)CC1)C2,·,–,–,–,–
CC1(C(=O)Nc2cccc3cccnc23)CCN1Cc1ccc(-c2ccccc2)o1 (configuration not stated),·,–,–,–,–
CN(CC(=O)Nc1ccccc1Cl)C(=O)COC(=O)c1cc([N+](=O)[O-])ccc1N1CCOCC1,–,–,–,–,–
C=CCn1c(Cc2csc(N)n2)nnc1SCC(=O)Nc1ccccc1C(F)(F)F,–,–,–,–,23049
SMILES,BJeLR viability,BoNT F protease,Anthrax LF inh2,BoNT A protease,Autofluor counter
CCN1CCN(S(=O)(=O)c2cc(OC)ccc2OC)CC1,–,–,–,–,24223
CC(C)N(C)NC(=S)Nc1ccccc1,–,–,–,–,–
COC(=O)c1cc(S(=O)(=O)N2CCC(C)CC2)ccc1F,–,–,–,–,22718
CN(C)S(=O)(=O)c1ccc(S(=O)(=O)NCc2ccc3c(c2)OCO3)cc1,–,38,–,–,–
CCc1ccc(NC(=O)CN2CCN(c3ccc(OC)cc3)CC2)cc1,·,–,–,–,–
Cc1cc(C(=O)Nc2nc3c(s2)CCCC3)cs1,–,–,–,–,16226
